Here are results for 8 compounds from PubChem BioAssay (Tox21).

Results filed as inconclusive are left out. Active and inactive are the calls of the source. Unless noted, the call rests on the fitted dose curve; in most records, active means well fitted curve in the direction sought with a large enough effect in the repeat runs; inconclusive means weak or mixed curves; inactive means no such curve, though single readings can be large; an effect the other way counts as inactive or inconclusive.

Experiment [1] addresses Estrogen receptor beta (Homo sapiens) (UniProt Q92731). As to the kind of experiment: qHTS assay to identify small molecule agonists of the estrogen receptor beta (ER-beta) signaling pathway (AID 1259377; active means well fitted activation curve with a large enough effect in the signal ratio in the repeat runs, not every such curve was filed as active; the % refers to the signal ratio). In short, it runs like this:
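Beta-lactamase reporter readout: fluorescence of LiveBLAzer B/G FRET substrate after 2 h at room temperature, following 16 h compound treatment of ER-beta-UAS-bla HEK293T cells at 37C in 2% charcoal-stripped FBS medium.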

The target is the same in experiment [2]. The experiment in a line: qHTS assay to identify small molecule antagonists of the estrogen receptor beta (ER-beta) signaling pathway (AID 1259378; active means well fitted inhibition curve with a large enough effect in the signal ratio in the repeat runs, not every such curve was filed as active; the % refers to the signal ratio; further: potency means the concentration at half of the fitted maximal effect). The procedure, abridged:
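ER-beta-UAS-bla HEK293T (GripTite) cells in 2% charcoal-stripped FBS medium were preincubated 6 hr at 37C, dosed with compound, then stimulated with 1 nM E2 (final) for 16 hr; beta-lactamase reporter read by B/G FRET fluorescence after 2 hr substrate loading.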

Experiment [3] is described as follows: qHTS assay to identify small molecule agonists of the androgen receptor (AR) signaling pathway in the presence of an antagonist - cell viability counter screen (AID 1259379).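 Further: MDA-kb2 human breast cancer cells carrying an MMTV luciferase reporter; series mostly up to about 92 µM; nearly all actives have a fitted effect of over 25% in size.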 The procedure, abridged:
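Nilutamide-containing (3.0uM final) MDA-kb2 cultures, 3,000 cells/well, were treated with compounds across 15 concentrations. After 16 hr at 37C with no CO2, cell viability was determined by CellTiter-Fluor fluorescence in the luciferase assay wells.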

A short description of experiment [4]: qHTS assay to identify small molecule agonists of the estrogen receptor beta (ER-beta) signaling pathway - cell viability counter screen (AID 1259380). Further: nearly all actives have a fitted effect of over 30% in size. The procedure, abridged: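 Steps: plate ER-beta-UAS-bla HEK293T cells, rest 6 hr; add compounds in DMSO; incubate 16 hr at 37C, 5% CO2; add FRET substrate 2 hr; add CellTiter-Glo, wait 30 min at room temperature; read luminescence.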

The nature of experiment [5]: qHTS assay to identify small molecule antagonists of the estrogen receptor beta (ER-beta) signaling pathway - cell viability counter screen (AID 1259382). Further: series mostly up to about 92 µM; nearly all actives have a fitted effect of over 55% in size. In short, it runs like this: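 Viability is scored by CellTiter-Glo luminescence (30 min, room temperature) in ER-beta-UAS-bla HEK293T wells already read for reporter fluorescence. Compound exposure lasts 16 hr at 37C alongside 1nM 17-beta-estradiol in charcoal-stripped serum medium.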

Experiment [6] in a line: qHTS assay to identify small molecule agonists or antagonists of the thyroid stimulating hormone receptor (TSHR) signaling pathway - wild type cell line counter screen (AID 1259384; calls by dose curve). In short, it runs like this:
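Wild-type HEK293 cells were plated 18 h at 37 C/5% CO2, pin-dosed with compound plus Ro20-1724 medium, held 30 min at room temperature, then given cAMP-d2 and anti-cAMP-cryptate; fluorescence was read after 1 h. Fifteen concentrations, triplicate.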

Experiment [7] addresses Thyrotropin receptor (Homo sapiens) (UniProt P16473). The experiment in a line: qHTS assay to identify small molecule antagonists of the thyroid stimulating hormone receptor (TSHR) signaling pathway (AID 1259385; calls by dose curve; further: nearly all actives have a fitted effect of over 20% in size). The procedure, abridged:
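TSHR-HEK293 cells were plated and held 18 h at 37C/5% CO2, then given compound plus Ro20-1724 and stimulated with TSH at 1.5 ng/mL final. After 30 min at room temperature, cAMP was detected with cAMP-d2/anti-cAMP-cryptate (1 h) by fluorescence.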

Experiment [8] in a line: qHTS assay to identify small molecule agonists of the estrogen receptor alpha (ER-alpha) signaling pathway in the presence of an antagonist - cell viability counter screen (AID 1259386).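 Further: series mostly up to about 92 µM; cells exposed to compounds for 22 h at 37 °C before the viability read; nearly all actives have a fitted effect of over 30% in size.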 In short, it runs like this:
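In this counter screen, compound effects on VM7Luc4E2 viability were tested in the presence of the antagonist ICI-182,780 at 10.0nM final. Compounds were dosed at 15 concentrations, exposure lasted 22hr, and the CellTiter-Fluor signal was read.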

Experiment [9] concerns the target Progesterone receptor (Homo sapiens) (UniProt P06401). As to the kind of experiment: qHTS assay to identify small molecule agonists of the progesterone receptor (PR) signaling pathway (AID 1346784; calls by dose curve; further: nearly all actives have a fitted effect of over 30% in size). The procedure, abridged: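 HEK 293T PR-UAS-bla reporter cells, 2% charcoal-stripped FBS; 6 hr settle at 37C/5% CO2, compound (DMSO) 16 hr, LiveBLAzer B/G FRET substrate 2 hr RT, fluorescence intensity read.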

Experiment [10] shares this target. The experiment in a line: qHTS assay to identify small molecule antagonists of the progesterone receptor (PR) signaling pathway (AID 1346795; active means well fitted inhibition curve with a large enough effect in the signal ratio in the repeat runs, not every such curve was filed as active; the % refers to the signal ratio). In short, it runs like this: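 Beta-lactamase reporter, HEK293T PR-UAS-bla line; 2% charcoal-stripped FBS; 6 hr pre-incubation, 37C/5% CO2. Compound + R5020 1 nM final, 16 hr. LiveBLAzer B/G FRET substrate, 2 hr RT; fluorescence intensity read.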

A short description of experiment [11]: qHTS assay to identify small molecule antagonists of the progesterone receptor (PR) signaling pathway - cell viability counter screen (AID 1346798). Further: series mostly up to about 92 µM; nearly all actives have a fitted effect of over 50% in size. The procedure, abridged: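 Luminescence readout (CellTiter-Glo, 30 min, RT) of viability in PR-UAS-bla HEK293T cells exposed to compound and R5020 agonist for 16 hr at 37C, 5% CO2; run in the same wells as the beta-lactamase reporter read.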

A short description of experiment [12]: qHTS assay to identify small molecule agonists of the progesterone receptor (PR) signaling pathway - cell viability counter screen (AID 1346799; calls by dose curve; further: nearly all actives have a fitted effect of over 45% in size). The procedure, abridged: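 HEK293T PR-UAS-bla, 3,000 cells/well, 2% charcoal-stripped FBS; 6 h settle, compound 16 h at 37C/5% CO2; LiveBLAzer 2 h RT, then CellTiter-Glo 30 min RT, luminescence read.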
Experiment [13] can be described thus: qHTS assay to identify small molecule antagonists of the TGF-beta/Smad signaling pathway - cell viability counter screen (AID 1346824). Further: nearly all actives have a fitted effect of over 50% in size. The procedure, abridged: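 SBE-bla HEK 293T cells were plated overnight at 37 C, then given compounds in DMSO plus TGF-beta1 (added as 0.25 ng/mL solution) for 5 hr. After the bla read, CellTiter-Glo was added to the same wells and luminescence read after 30 min at room temperature.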

Experiment [14] in a line: qHTS assay to identify small molecule agonists of the TGF-beta/Smad signaling pathway - cell viability counter screen (AID 1346829). Further: top concentration of the series differs between compounds; nearly all actives have a fitted effect of over 45% in size. In short, it runs like this:
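CellTiter-Glo luminescence readout; SBE-bla HEK 293T cells, overnight plating, compound 5 hr at 37 C/5% CO2, then bla substrate 2 hr RT, then CellTiter-Glo 30 min RT.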

A short description of experiment [15]: qHTS assay to identify small molecule agonists of the TGF-beta/Smad signaling pathway (AID 1346859; active means well fitted activation curve with a large enough effect in the signal ratio in the repeat runs, not every such curve was filed as active; the % refers to the signal ratio; further: series mostly up to about 77 µM). The procedure, abridged:
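Read-out: fluorescence at 460 and 530 nm (405 nm excitation) after a 2 hr room-temperature incubation with beta-lactamase FRET substrate. SBE-bla HEK 293T cells had been treated with test compounds for 5 hr at 37 C.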

The target of experiment [16] is Thyrotropin-releasing hormone receptor (Homo sapiens) (UniProt P34981). The experiment in a line: qHTS assay to identify small molecule antagonists of the thyrotropin-releasing hormone receptor (TRHR) signaling pathway (AID 1346877; active means well fitted inhibition curve with a large enough effect in the repeat runs, not every such curve was filed as active; further: series mostly up to about 51 µM). The procedure, abridged: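 Kinetic fluorescence (3 min, 1 s resolution) following stimulation with TRH at 1 nM final; HEK293 cells bearing human TRHR; 5 min compound preincubation at RT; concentration-response over 15 points, triplicates.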
Chain of Thyrotropin-releasing hormone receptor (Homo sapiens) (P34981 whole entry, looked up): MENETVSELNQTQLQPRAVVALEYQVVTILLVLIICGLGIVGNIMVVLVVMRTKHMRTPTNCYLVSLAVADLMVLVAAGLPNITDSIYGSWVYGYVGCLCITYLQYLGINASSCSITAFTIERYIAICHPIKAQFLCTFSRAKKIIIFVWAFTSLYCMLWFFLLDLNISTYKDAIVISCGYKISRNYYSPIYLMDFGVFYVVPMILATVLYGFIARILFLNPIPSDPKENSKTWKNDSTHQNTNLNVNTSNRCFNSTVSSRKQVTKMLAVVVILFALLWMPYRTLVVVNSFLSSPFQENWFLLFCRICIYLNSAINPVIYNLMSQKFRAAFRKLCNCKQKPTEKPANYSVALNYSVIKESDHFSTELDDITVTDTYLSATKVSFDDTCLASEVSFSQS

The target is the same in experiment [17]. The experiment in a line: qHTS assay to identify small molecule agonists of the thyrotropin-releasing hormone receptor (TRHR) signaling pathway (AID 1346891; calls by dose curve;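 further: HEK293 cells expressing TRHR with calcium dye readout; series mostly up to about 58 µM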). The procedure, abridged:
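HEK293/TRHR cells, 1500 per well, 18 h 37 °C; Ca dye 2 h 37 °C; pin-tool compound addition (agonist mode); kinetic fluorescence 3 min, 1 s reads; 15 concentrations, triplicate.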

Experiment [18] can be described thus: Human pregnane X receptor (PXR) small molecule agonists, qHTS cell viability counter screen (AID 1346977). Further: nearly all actives have a fitted effect of over 50% in size. The procedure, abridged: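 Fluorescence read-out (CellTiter-Fluor) of viability in PXR-Luc HepG2 cells, multiplexed with the luciferase agonist read. Compounds in DMSO added after 5hr plating; 24hr total exposure at 37C, 5% CO2.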
The target in experiment [19] is Estrogen receptor (Homo sapiens) (UniProt P03372). The experiment in a line: qHTS assay to identify small molecule agonists of the estrogen receptor alpha (ER-alpha) signaling pathway in the presence of an antagonist (AID 1259383; calls by dose curve; further: top concentration of the series differs between compounds; nearly all actives have a fitted effect of over 15% in size). The procedure, abridged:
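Readout was ERE-driven luciferase luminescence in VM7Luc4E2 cells, which express full-length ER-alpha endogenously. Compounds were tested at 15 concentrations for 22hr alongside 10.0nM ICI-182,780 (final concentration).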

For experiment [20], the target named is Androgen receptor (Homo sapiens) (UniProt P10275). As to the kind of experiment: qHTS assay to identify small molecule agonists of the androgen receptor (AR) signaling pathway in the presence of an antagonist (AID 1259381; calls by dose curve; further: nearly all actives have a fitted effect of over 15% in size). The procedure, abridged: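 Reporter-gene luminescence from MDA-kb2 cells exposed 16hr at 37C (0% CO2) to 15-point compound titrations with 3.0uM final nilutamide as AR antagonist.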
Chain of Androgen receptor (Homo sapiens) (P10275 whole entry, looked up): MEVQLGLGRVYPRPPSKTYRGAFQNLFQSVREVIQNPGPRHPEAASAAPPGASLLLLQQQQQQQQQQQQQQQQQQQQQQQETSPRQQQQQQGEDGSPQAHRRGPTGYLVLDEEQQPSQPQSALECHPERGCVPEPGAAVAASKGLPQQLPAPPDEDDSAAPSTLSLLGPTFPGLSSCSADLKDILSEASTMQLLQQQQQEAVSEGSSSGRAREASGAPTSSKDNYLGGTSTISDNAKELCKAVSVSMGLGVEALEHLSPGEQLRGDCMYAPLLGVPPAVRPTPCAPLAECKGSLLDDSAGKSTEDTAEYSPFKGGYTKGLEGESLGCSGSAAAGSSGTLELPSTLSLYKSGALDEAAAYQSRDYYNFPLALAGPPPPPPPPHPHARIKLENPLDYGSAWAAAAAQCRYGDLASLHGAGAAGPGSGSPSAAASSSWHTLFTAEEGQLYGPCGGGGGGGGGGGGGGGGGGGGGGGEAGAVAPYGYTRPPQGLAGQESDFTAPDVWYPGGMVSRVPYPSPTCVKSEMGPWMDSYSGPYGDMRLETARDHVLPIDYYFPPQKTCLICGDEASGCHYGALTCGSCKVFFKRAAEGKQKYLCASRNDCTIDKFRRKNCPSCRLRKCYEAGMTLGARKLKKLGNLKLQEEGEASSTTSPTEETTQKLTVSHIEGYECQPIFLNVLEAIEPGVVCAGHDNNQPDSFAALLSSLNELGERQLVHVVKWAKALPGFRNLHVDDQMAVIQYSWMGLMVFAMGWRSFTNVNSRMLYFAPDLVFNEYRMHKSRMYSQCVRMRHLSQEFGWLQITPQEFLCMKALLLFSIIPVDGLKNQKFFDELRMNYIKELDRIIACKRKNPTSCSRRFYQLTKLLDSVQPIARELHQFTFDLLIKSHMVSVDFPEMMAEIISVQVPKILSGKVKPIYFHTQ

Chain of Thyrotropin receptor (Homo sapiens) (P16473 whole entry, looked up): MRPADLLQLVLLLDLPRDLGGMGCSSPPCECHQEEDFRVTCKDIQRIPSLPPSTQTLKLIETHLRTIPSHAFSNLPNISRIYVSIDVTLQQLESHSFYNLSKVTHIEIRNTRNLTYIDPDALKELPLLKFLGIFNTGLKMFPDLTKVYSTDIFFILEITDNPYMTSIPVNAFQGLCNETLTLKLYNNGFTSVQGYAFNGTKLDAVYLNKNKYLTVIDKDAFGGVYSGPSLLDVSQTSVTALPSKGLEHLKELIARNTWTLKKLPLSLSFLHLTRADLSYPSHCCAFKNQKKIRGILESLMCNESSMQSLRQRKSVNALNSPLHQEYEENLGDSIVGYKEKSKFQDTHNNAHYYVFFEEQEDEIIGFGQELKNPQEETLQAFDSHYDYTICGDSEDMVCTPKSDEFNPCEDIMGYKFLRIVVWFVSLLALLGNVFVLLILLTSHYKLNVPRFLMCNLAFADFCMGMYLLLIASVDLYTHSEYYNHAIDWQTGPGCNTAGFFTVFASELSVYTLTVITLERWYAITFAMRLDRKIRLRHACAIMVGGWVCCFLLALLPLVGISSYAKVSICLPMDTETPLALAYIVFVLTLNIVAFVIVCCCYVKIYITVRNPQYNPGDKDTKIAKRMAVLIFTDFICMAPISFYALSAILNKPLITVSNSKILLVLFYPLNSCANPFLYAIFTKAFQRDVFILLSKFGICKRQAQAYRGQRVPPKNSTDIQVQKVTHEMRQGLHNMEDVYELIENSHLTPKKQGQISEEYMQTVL
Chain of Estrogen receptor beta (Homo sapiens) (Q92731 whole entry, looked up): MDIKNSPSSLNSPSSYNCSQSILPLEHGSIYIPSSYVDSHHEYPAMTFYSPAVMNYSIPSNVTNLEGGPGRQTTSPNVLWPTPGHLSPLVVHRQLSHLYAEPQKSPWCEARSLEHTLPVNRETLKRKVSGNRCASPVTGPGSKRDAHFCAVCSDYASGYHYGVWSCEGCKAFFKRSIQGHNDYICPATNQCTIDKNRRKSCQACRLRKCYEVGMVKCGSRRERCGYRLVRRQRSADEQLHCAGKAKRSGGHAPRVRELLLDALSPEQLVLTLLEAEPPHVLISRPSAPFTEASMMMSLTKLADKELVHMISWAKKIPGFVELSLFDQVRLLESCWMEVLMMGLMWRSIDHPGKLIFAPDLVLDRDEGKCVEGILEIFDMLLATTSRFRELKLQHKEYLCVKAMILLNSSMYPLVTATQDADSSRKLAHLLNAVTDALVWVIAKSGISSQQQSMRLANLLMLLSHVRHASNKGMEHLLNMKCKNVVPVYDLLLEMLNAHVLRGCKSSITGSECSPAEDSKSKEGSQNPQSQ
Chain of Estrogen receptor (Homo sapiens) (P03372 whole entry, looked up): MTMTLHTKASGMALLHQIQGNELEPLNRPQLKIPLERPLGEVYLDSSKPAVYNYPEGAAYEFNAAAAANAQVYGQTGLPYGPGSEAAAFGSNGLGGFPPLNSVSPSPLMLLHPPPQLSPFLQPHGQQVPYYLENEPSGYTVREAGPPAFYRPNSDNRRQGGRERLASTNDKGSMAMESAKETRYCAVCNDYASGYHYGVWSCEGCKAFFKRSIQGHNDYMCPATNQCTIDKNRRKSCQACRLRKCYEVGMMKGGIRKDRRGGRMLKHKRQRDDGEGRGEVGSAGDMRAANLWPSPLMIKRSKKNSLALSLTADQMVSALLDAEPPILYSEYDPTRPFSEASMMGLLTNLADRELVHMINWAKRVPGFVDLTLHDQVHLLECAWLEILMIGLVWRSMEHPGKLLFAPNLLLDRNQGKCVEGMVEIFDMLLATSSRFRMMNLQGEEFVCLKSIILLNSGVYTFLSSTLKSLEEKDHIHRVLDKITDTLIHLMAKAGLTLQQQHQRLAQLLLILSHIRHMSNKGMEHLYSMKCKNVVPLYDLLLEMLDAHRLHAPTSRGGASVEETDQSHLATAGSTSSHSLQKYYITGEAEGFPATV
Chain of Progesterone receptor (Homo sapiens) (P06401 whole entry, looked up): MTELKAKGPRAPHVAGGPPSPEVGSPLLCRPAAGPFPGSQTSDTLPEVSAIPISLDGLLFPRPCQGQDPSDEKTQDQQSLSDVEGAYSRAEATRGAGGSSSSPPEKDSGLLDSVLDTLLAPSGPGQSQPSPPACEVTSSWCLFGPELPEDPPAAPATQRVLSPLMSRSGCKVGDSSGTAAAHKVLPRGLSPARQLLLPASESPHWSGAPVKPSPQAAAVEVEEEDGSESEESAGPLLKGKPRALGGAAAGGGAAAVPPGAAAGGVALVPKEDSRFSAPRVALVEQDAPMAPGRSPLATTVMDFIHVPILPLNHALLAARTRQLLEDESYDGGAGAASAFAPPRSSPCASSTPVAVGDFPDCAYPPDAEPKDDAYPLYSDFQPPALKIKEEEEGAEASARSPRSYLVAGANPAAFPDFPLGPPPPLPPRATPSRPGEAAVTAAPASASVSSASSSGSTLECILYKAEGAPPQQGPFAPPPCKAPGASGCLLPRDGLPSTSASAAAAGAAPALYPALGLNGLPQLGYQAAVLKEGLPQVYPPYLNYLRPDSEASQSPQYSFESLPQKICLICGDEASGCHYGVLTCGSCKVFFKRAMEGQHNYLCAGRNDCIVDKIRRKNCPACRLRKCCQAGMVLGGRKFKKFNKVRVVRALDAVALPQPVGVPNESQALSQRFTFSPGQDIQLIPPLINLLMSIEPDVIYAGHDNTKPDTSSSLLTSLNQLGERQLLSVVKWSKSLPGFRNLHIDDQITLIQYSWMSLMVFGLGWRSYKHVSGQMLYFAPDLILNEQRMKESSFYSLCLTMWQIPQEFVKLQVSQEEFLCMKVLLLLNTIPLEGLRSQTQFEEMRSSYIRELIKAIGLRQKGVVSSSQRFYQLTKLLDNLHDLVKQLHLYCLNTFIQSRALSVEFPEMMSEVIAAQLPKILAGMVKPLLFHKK

Turning to `CC(C#N)(CCC(=O)O)N=NC(C)(C#N)CCC(=O)O` (stereo not drawn), the Potency entry in experiment [1], in experiment [2], in experiment [3], in experiment [4], in [8] and in experiment [9] was “inactive” each time. Besides, the Potency entry in [10], in [11], in experiment [12], in experiment [17] and in [18] was “inactive” each time. Also, the call in experiment [5], in experiment [6], in [7], in experiment [13], in experiment [14] and in experiment [15] was inactive. Also, the outcome in experiment [16] was inactive.
As to `CC(=O)c1ccc2ccccc2c1`, the Potency result in experiment [1], in [2], in experiment [3], in experiment [4], in [8] and in [9] was “inactive” in each case. Moreover, the Potency result in experiment [10], in [11], in experiment [12], in experiment [17] and in [18] was “inactive” in each case. The outcome in [5], in experiment [19], in experiment [6], in [7], in experiment [13] and in [15] was inactive. For the same compound, the outcome in experiment [16] was inactive.
Regarding `CCOC(=O)C(=O)CCCCCCl`, the Potency entry in experiment [1], in [2], in experiment [3], in experiment [4], in [20] and in experiment [9] was “inactive” throughout. Further, the Potency entry in experiment [11], in experiment [12], in [17] and in experiment [18] was “inactive” throughout. In addition, the outcome in experiment [5], in [19], in [6], in experiment [7], in experiment [13] and in experiment [15] was inactive. Further, in experiment [16], the result was inactive.
Turning to `C=CCCCCCCCCC(=O)OCC`, the Potency result in [1], in [2], in [3], in [4], in experiment [8] and in [9] was “inactive” each time. The Potency result in experiment [10], in experiment [11], in experiment [12] and in experiment [18] was “inactive” in each case. In addition, the call in experiment [5], in experiment [19], in experiment [6], in experiment [7], in experiment [13] and in [14] was inactive. The result in [15] was inactive.
For the compound `CCCOC(=O)CC`, the Potency entry in experiment [1], in experiment [2], in experiment [3], in experiment [4], in [20] and in [8] was “inactive” in each case. In addition, the Potency entry in experiment [9], in experiment [10], in experiment [11], in [17] and in [18] was “inactive” each time. For the same compound, the outcome in experiment [5], in [19], in [7], in experiment [13], in experiment [14] and in [15] was inactive. Besides, in experiment [16], the result was inactive.
On to `COC(=O)C1=C(C)NC(C)=C(C(=O)OC(C)C)C1c1cccc2nonc12` (stereo not drawn), for which the Potency result in [1], in experiment [3], in experiment [4], in experiment [20], in [8] and in [9] was “inactive” each time. In addition, in experiment [18], the Potency result is “inactive”. In addition, in experiment [2], the Potency was 26.6 µM (active). In addition, the compound was called inactive in [5], in experiment [6], in experiment [13], in experiment [14] and in experiment [15].
For the compound `COc1cc(-c2ccc(=O)[nH]n2)ccc1OC(F)F`, the Potency result in [1], in experiment [2], in experiment [3], in [4], in [8] and in experiment [9] was “inactive” throughout. The Potency entry in experiment [10], in [11], in experiment [12], in [17] and in experiment [18] was “inactive” in each case. Moreover, the result in experiment [5], in experiment [19], in [6], in experiment [7], in [13] and in experiment [14] was inactive. Also, the compound was classed as inactive in [15] and in experiment [16].
As for `C=CCOCC(O)CO` (stereo not drawn), the Potency result in [1], in experiment [2], in experiment [3], in experiment [4], in [8] and in [9] was “inactive” in each case. Also, the Potency entry in [10], in [11], in [12], in experiment [17] and in experiment [18] was “inactive” each time. Also, the call in [5], in experiment [19], in experiment [6], in [7], in [13] and in experiment [15] was inactive. In [16], the compound was called inactive.
